Reference: PubChem BioAssay (NCATS)
Results filed as inconclusive are left out. The source made the active and inactive calls. Unless noted, the call rests on the fitted dose curve; in most records, active means well fitted curve in the direction sought with a large enough effect; inconclusive means small, poorly fitted or top-dose-only effect, or another doubt; inactive means no such curve, though single readings can be large; an effect the other way counts as inactive or inconclusive.

Columns and labels:
[1] = AP1 Signaling Pathway (AID 357; active means well fitted curve in either direction with a large enough effect, not every such curve was filed as active;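 further: ME-180 reporter cells stimulated with EGF at its EC50 level; on the % scale 0 is the no-effect control and ±100 the full control effect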)
Outline: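 First, ME-180 AP-1-bla cells were cultured overnight at 37 °C in low-serum Opti-MEM. Next, titrated compounds with EC50 EGF were incubated 5 hours. Finally, CCF4 was added for 2.5 hours and the 460/530 nm ratio recorded.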

[2] = target: Glucocorticoid receptor (Homo sapiens) (UniProt P04150); test: GR-GFP Redistribution (AID 450;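 active means compounds whose dose series gives a full or clear partial fitted curve of increased nuclear translocation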; further: potency means the concentration at half of the fitted maximal effect); settings: U2OS GR-GFP nuclear translocation, laser cytometry, 2 h
[3] = target: Glucocorticoid receptor (Homo sapiens) (UniProt P04150); test: GR-EFC Redistribution (AID 451; calls by dose curve; further: potency means the concentration at half of the fitted maximal effect); settings: CHO-K1 GR-EFC translocation, beta-gal luminescence, 2 h
Outline: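 CHO-K1 cells stably expressing nuclear-localized β-gal enzyme acceptor and GR fused C-terminally to the enzyme donor fragment; ligand-driven nuclear translocation restores β-gal by complementation. Compounds titrated up to 46 uM final, 2 h at 37 °C; luminescence read.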

[4] = target: Mitogen-activated protein kinase 10 (Mus musculus) (UniProt Q61831); test: JNK3 AlphaScreen Assay (AID 530; active means well fitted curve in either direction with a large enough effect, not every such curve was filed as active;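 further: kinase came from lysate of stimulated human HepG2 cells; signal reports phosphorylation of biotinylated GST-cJun 1-79 at Ser73 with 10 µM ATP; on the % scale 0 is the no-effect control and ±100 the full control effect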)
Outline: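 Inhibitors reduce antibody binding to phosphorylated biotin-cJun, lowering AlphaScreen luminescence. Lysates from HepG2 cells pre-activated by IL-1beta plus TNF-alpha supplied JNK3; compounds were titrated.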

[5] = qHTS Assay for Identification of Small Molecule Agonists for Hypoxia Response Element Signaling Pathway (AID 914; active means well fitted activation curve with a large enough effect in the signal ratio, with a control signal flat, not every such curve was filed as active; the % refers to the signal ratio; further: % of control where 0% means no effect); settings: ME-180 (cervical carcinoma) HRE-bla reporter, beta-lactamase ratio, CoCl2, 17 h; activation: hits give high values
Outline: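 Reporter activity (beta-lactamase, CCF4 460nm/530nm ratio) in HRE-bla ME-180 cells is recorded after 17 h compound exposure with EC50 CoCl2 at 37 degrees Celsius. AC50 values come from titration data.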

[6] = target: ATP-dependent 6-phosphofructokinase (Trypanosoma brucei brucei) (UniProt O15648); test: qHTS Assay to Find Inhibitors of T. brucei phosphofructokinase: hit validation (AID 492961);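 further: luminescence reports ADP formed as PFK phosphorylates fructose-6-phosphate with ATP; on the % scale 0 is the no-effect control and ±100 the full control effect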
Outline: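 PFK 1.25 nM, F6P 0.5 mM, ATP 0.1 mM, MgCl2 5 mM, 0.1 M TEA pH 8.0, Tween20 0.01%, BSA 0.1%; 45 min RT. ADP-Glo two-step detection, luminescence. qHTS titration; curve fitting with curve-class categorization.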

[7] = target: Ubiquitin carboxyl-terminal hydrolase 1 (Homo sapiens) (UniProt O94782); test: Inhibitors of USP1/UAF1: Pilot qHTS (AID 504865);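 further: rhodamine fluorescence freed from ubiquitin-rhodamine substrate followed over time; top concentration of the series differs between compounds; on the % scale 0 is the no-effect control and ±100 the full control effect; nearly all actives have a fitted effect of over 35% in size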
Outline: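 Deubiquitinase activity followed as kinetic rhodamine fluorescence release from 150 nM Ub-Rho. 1 nM USP1/UAF1 with compound, after 15 min room-temperature preincubation, in HEPES pH 7.8 buffer containing TCEP, EDTA, BSA and Tween-20.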

[8] = target: Luciferin 4-monooxygenase (Photinus pyralis) (UniProt P08659); test: Biochemical firefly luciferase enzyme assay for NPC (AID 624030);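 further: purified P. pyralis luciferase at 10 nM with luciferin and ATP substrate; 0% = DMSO and -100% = full luciferase inhibition by PTC124 control; nearly all actives have a fitted effect of over 70% in size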
Outline: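 Counter-screen for direct inhibition of the luciferase enzyme by approved-drug library compounds, run at 10 nM enzyme in 50 mM Tris acetate (final). Luminescence was read within 5 min of enzyme-buffer addition and normalized to PTC124 versus DMSO (0%).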

[9] = S16 Schwann cell PMP22 intronic element firefly luciferase assay (AID 624032);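 further: plate controls were DMSO for no effect and PTC124 positive control mean for full effect; nearly all actives have a fitted effect of over 30% in size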
Outline: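 Rat S16 Schwann cells stably carrying a PMP22 intronic element-driven Fluc reporter were seeded overnight, then exposed to compounds for 24 h at 37 °C. Luminescence was normalized to PTC124 (positive control) and DMSO (0% activity).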

[10] = qHTS profiling for inhibitors of Plasmodium falciparum proliferation (AID 504749);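 further: 0% = DMSO vehicle and full inhibition = artemisinin control; nearly all actives have a fitted effect of over 60% in size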; settings: P. falciparum in erythrocytes, SYBR Green DNA, 72 h, at 12.8 µM (top of the series)
Outline: (§1)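 Parasite proliferation within erythrocytes, 72 h exposure. Endpoint: SYBR Green I fluorescence after overnight lysis at room temperature. Controls: 0.29 uM artemisinin, DMSO.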

3D7 = test: as above; settings: P. falciparum in erythrocytes, SYBR Green DNA, 72 h; series mostly up to 12.8 µM
Outline: as §1

7G8 = test: as above; settings: P. falciparum in erythrocytes, SYBR Green DNA, 72 h; series mostly up to 12.8 µM
Outline: as §1

AA1029 = test: as above; settings: P. falciparum in erythrocytes, SYBR Green DNA, 72 h; series mostly up to 12.8 µM
Outline: as §1

AS120 = test: as above; settings: P. falciparum in erythrocytes, SYBR Green DNA, 72 h; series mostly up to 12.8 µM
Outline: as §1

ATS189 = test: as above; settings: P. falciparum in erythrocytes, SYBR Green DNA, 72 h; series mostly up to 12.8 µM
Outline: as §1

ATS95 = test: as above; settings: P. falciparum in erythrocytes, SYBR Green DNA, 72 h; series mostly up to 12.8 µM
Outline: as §1

C2A = test: as above; settings: P. falciparum in erythrocytes, SYBR Green DNA, 72 h; series mostly up to 12.8 µM
Outline: as §1

CP185 = test: as above; settings: P. falciparum in erythrocytes, SYBR Green DNA, 72 h; series mostly up to 12.8 µM
Outline: as §1

CP191 = test: as above; settings: P. falciparum in erythrocytes, SYBR Green DNA, 72 h; series mostly up to 12.8 µM
Outline: as §1

CP192 = test: as above; settings: P. falciparum in erythrocytes, SYBR Green DNA, 72 h; series mostly up to 12.8 µM
Outline: as §1

CP194 = test: as above; settings: P. falciparum in erythrocytes, SYBR Green DNA, 72 h; series mostly up to 12.8 µM
Outline: as §1

CP201 = test: as above; settings: P. falciparum in erythrocytes, SYBR Green DNA, 72 h; series mostly up to 12.8 µM
Outline: as §1

CP203 = test: as above; settings: P. falciparum in erythrocytes, SYBR Green DNA, 72 h; series mostly up to 12.8 µM
Outline: as §1

CP211 = test: as above; settings: P. falciparum in erythrocytes, SYBR Green DNA, 72 h; series mostly up to 12.8 µM
Outline: as §1

CP217 = test: as above; settings: P. falciparum in erythrocytes, SYBR Green DNA, 72 h; series mostly up to 12.8 µM
Outline: as §1

CP237 = test: as above; settings: P. falciparum in erythrocytes, SYBR Green DNA, 72 h; series mostly up to 12.8 µM
Outline: as §1

CP238 = test: as above; settings: P. falciparum in erythrocytes, SYBR Green DNA, 72 h; series mostly up to 12.8 µM
Outline: as §1

CP247 = test: as above; settings: P. falciparum in erythrocytes, SYBR Green DNA, 72 h; series mostly up to 12.8 µM
Outline: as §1

CP250 = test: as above; settings: P. falciparum in erythrocytes, SYBR Green DNA, 72 h; series mostly up to 12.8 µM
Outline: as §1

CP252 = test: as above; settings: P. falciparum in erythrocytes, SYBR Green DNA, 72 h; series mostly up to 12.8 µM
Outline: as §1

CP256 = test: as above; settings: P. falciparum in erythrocytes, SYBR Green DNA, 72 h; series mostly up to 12.8 µM
Outline: as §1

CP260 = test: as above; settings: P. falciparum in erythrocytes, SYBR Green DNA, 72 h; series mostly up to 12.8 µM
Outline: as §1

CP262 = test: as above; settings: P. falciparum in erythrocytes, SYBR Green DNA, 72 h; series mostly up to 12.8 µM
Outline: as §1

Chain of Glucocorticoid receptor (Homo sapiens) (P04150 whole entry, looked up, the tested form may be a part): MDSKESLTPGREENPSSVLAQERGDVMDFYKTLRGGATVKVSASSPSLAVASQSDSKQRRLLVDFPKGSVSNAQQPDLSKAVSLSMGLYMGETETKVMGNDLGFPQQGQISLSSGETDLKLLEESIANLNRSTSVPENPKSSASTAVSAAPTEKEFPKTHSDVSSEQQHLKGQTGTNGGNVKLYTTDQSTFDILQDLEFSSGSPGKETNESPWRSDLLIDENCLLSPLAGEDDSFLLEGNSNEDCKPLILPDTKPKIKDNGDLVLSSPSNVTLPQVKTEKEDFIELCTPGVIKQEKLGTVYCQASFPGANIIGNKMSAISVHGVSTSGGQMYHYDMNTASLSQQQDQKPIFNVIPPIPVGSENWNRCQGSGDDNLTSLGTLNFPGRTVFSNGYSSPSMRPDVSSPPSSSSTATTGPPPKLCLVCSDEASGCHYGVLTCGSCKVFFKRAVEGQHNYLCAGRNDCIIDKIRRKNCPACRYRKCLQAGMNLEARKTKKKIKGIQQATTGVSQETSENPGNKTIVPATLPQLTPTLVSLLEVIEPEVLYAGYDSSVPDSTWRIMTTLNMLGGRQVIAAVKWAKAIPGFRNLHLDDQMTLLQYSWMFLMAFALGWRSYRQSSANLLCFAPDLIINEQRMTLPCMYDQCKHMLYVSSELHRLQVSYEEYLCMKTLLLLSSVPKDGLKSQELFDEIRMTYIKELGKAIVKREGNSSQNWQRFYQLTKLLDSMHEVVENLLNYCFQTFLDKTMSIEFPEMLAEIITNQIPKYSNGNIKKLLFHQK
Chain of Ubiquitin carboxyl-terminal hydrolase 1 (Homo sapiens) (O94782 whole entry, looked up): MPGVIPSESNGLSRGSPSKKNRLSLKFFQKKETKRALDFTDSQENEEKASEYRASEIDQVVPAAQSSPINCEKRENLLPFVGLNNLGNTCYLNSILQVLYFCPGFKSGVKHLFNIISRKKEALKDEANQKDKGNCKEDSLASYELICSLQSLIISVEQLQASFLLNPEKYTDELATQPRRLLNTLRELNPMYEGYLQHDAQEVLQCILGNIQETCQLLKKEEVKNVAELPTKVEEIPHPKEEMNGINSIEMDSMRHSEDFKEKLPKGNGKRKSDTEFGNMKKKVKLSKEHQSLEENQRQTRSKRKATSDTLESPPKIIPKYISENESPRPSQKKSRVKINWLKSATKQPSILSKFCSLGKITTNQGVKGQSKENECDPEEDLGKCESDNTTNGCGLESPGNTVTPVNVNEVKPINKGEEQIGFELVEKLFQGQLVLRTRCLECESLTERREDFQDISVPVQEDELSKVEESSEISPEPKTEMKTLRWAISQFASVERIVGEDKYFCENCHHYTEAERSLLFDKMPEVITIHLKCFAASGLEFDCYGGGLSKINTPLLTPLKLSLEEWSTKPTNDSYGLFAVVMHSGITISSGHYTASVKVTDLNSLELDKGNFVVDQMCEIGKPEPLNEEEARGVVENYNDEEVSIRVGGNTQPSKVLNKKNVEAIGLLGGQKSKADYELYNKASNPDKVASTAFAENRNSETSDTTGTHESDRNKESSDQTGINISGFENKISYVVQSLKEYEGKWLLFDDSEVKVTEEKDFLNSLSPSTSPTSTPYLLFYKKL
Chain of Luciferin 4-monooxygenase (Photinus pyralis) (P08659 whole entry, looked up): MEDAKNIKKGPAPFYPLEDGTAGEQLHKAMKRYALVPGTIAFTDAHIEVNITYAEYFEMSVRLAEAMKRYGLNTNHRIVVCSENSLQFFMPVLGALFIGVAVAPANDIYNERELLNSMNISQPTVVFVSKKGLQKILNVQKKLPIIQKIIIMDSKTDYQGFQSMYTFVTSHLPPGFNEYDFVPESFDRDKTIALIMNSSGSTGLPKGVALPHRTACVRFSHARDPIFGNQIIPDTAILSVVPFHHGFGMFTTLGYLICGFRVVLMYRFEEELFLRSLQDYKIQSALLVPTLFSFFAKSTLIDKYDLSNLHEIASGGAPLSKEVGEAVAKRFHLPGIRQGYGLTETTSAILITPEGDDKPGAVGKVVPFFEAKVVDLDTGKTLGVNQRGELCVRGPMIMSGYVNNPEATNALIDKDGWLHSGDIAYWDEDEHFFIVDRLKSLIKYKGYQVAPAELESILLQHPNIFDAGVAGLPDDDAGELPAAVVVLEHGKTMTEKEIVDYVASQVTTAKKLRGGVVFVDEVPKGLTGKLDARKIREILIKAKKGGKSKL
Chain of ATP-dependent 6-phosphofructokinase (Trypanosoma brucei brucei) (O15648 whole entry, looked up): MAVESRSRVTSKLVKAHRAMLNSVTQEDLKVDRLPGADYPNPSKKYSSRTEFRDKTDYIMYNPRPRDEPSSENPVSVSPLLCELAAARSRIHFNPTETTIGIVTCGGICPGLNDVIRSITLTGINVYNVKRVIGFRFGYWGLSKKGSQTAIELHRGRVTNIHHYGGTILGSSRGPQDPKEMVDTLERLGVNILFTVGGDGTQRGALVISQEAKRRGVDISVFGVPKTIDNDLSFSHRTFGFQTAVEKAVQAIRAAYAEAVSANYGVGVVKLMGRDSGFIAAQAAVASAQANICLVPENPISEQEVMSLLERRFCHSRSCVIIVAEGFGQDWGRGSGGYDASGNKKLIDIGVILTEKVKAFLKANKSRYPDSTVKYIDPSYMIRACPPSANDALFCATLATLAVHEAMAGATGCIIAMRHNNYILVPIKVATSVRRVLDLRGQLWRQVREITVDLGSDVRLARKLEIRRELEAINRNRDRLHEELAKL

CC[C@H]1NC(=O)c2cc(S(N)(=O)=O)c(Cl)cc2N1
inactive: outcome [1] | Potency [2] > 20.6 µM | Potency [3] > 20.6 µM | Potency [4] | activation [5] 3.52% | outcome [6] | Potency [7] | Potency [8] | Potency [9] | activity, negative = inhibition ([10]; parasite line A) -8.58% | activity, negative = inhibition ([10]; parasite line B) 18.4% | Potency (3D7) | Potency (7G8) | Potency (AA1029) | Potency (AS120) | Potency (ATS189) | Potency (ATS95) | Potency (C2A) | Potency (CP185) | Potency (CP191) | Potency (CP192) | Potency (CP194) | Potency (CP201) | Potency (CP203) | Potency (CP211) | Potency (CP217) | Potency (CP237) | Potency (CP238) | Potency (CP247) | Potency (CP250) | Potency (CP252) | Potency (CP256) | Potency (CP260) | Potency (CP262)
